# About 79,000 compounds went through this panel and 15% of them were active in at least one assay; those are over-represented in the sample as a whole. Unmarked numbers belong to inactive results. Active and inactive are the calls of the source. No stated cut-off is given here; in the data, active means growth inhibition above about 70%; inactive means the rest.
# Legend:
# [1] = NCI Yeast Anticancer Drug Screen. Data for the rad50 strain (AID 155);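 further: 0% = growth of vehicle-only cultures of the same strain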; details: S. cerevisiae rad50 strain growth inhibition, active compounds read high
# Outline: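 Growth of the mutant yeast was measured after compound exposure and referenced to vehicle-treated cultures.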
# [2] = NCI Yeast Anticancer Drug Screen. Data for the mec2-1 strain (AID 157); details: S. cerevisiae mec2-1 strain, active compounds read high
# Outline: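 Yeast mec2-1 mutant treated with compound. Readout: growth inhibition vs vehicle controls.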
# [3] = NCI Yeast Anticancer Drug Screen. Data for the sgs1 mgt1 strain (AID 161);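 further: 0% = growth of cultures given vehicle only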; details: S. cerevisiae sgs1 mgt1 strain, active compounds read high
# Outline: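 Genetically altered yeast, compound exposure, growth inhibition relative to vehicle.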
# [4] = NCI Yeast Anticancer Drug Screen. Data for the cln2 rad14 strain (AID 165);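 further: 0% = growth equal to vehicle treated cultures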; details: S. cerevisiae cln2 rad14 strain, active compounds read high
# Outline: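 cln2 rad14 yeast strain; compound exposure; growth inhibition read vs vehicle controls.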
# [5] = NCI Yeast Anticancer Drug Screen. Data for the bub3 strain (AID 167); details: S. cerevisiae bub3 mutant strain, active compounds read high
# Outline: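 Whole-cell yeast assay. The mutant strain was incubated with compounds, and growth inhibition was determined by comparison with vehicle-treated cells.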
# [6] = NCI Yeast Anticancer Drug Screen. Data for the mlh1 rad18 strain (AID 175); details: S. cerevisiae mlh1 rad18 strain growth inhibition, active compounds read high
# Outline: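 Yeast w/ defined DNA-repair lesions; compound exposure; growth vs vehicle controls → % inhibition.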
# [7] = at 5.0 µM (retest, dose inferred, filed as 0.5)
# [8] = at 50.0 µM (retest, dose inferred, filed as 5.0)
SMILES,"growth inhibition [1, 7]","growth inhibition [1, 8]",growth inhibition ([1]; at 50.0 µM),"growth inhibition [2, 7]","growth inhibition [2, 8]",growth inhibition ([2]; at 50.0 µM),"growth inhibition [3, 7]","growth inhibition [3, 8]",growth inhibition ([3]; at 50.0 µM),"growth inhibition [4, 7]","growth inhibition [4, 8]",growth inhibition ([4]; at 50.0 µM),"growth inhibition [5, 7]","growth inhibition [5, 8]",growth inhibition ([5]; at 50.0 µM),"growth inhibition [6, 7]","growth inhibition [6, 8]",growth inhibition ([6]; at 50.0 µM)
CCN(CC)CCNc1c(C)ccc2cccnc12,0%,7%,33.5%,-4%,-4%,35.9%,-2%,-2%,29.4%,-1%,-14%,-29.2%,-1%,2%,53.8%,0%,8%,51.5%
Cc1ccnc(NC(c2ccccc2)c2ccc3cccnc3c2O)c1 (centres undefined),0%,95% (active),98.3% (active),-5%,97% (active),96.3% (active),-3%,95% (active),97.7% (active),-7%,95% (active),95.4% (active),-6%,96% (active),98.7% (active),6%,95% (active),97.4% (active)
COC(=O)C([NH-])c1ccccc1.COC(=O)C([NH-])c1ccccc1.[Cl][Pt+2][Cl] (centres undefined),16%,81% (active),69%,11%,37%,46.9%,39%,76% (active),76.3% (active),0%,43%,58%,5%,27%,30.2%,21%,60%,76.7% (active)
CCCCCCCCCCCC1=NCCN1CCNCCCC,6%,75% (active),36.6%,5%,90% (active),98.7% (active),6%,96% (active),44.2%,9%,66%,97.3% (active),4%,79% (active),98.4% (active),11%,92% (active),98.8% (active)
O=C(C(Oc1ccc(Cl)cc1)Oc1ccc(Cl)cc1)N(O)c1ccccc1OCc1ccccc1,14%,49%,66.8%,3%,39%,63%,18%,45%,69.5%,-13%,49%,53.6%,6%,57%,47.9%,11%,45%,71.5% (active)
C#CCNCc1ccccc1,18%,63%,66.8%,18%,47%,35.5%,11%,63%,89% (active),0%,32%,29.4%,5%,78% (active),76.8% (active),-4%,49%,58.8%
NS(=O)(=O)c1ccc(NC(=S)/N=C\C(C(=O)c2ccccc2)=C(\O)c2ccccc2)cc1,7%,12%,6.9%,-2%,-15%,1.7%,0%,-5%,9.8%,-19%,-18%,41.5%,3%,8%,8.15%,10%,-7%,2.15%
CN(C)COC(=S)SCN(C)C,98% (active),98% (active),51.4%,96% (active),99% (active),54.1%,99% (active),99% (active),60.2%,93% (active),99% (active),52.9%,96% (active),99% (active),98.3% (active),96% (active),99% (active),98.2% (active)
CSC(SC)=C(C#N)C(=O)Nc1ccc(C)cc1,25%,47%,40.5%,10%,53%,77.3% (active),37%,55%,73.4% (active),36%,37%,29.3%,50%,53%,89.7% (active),8%,8%,83.8% (active)
CC(=O)OCC1OC(OC(C)=O)C(On2nnc3c(-c4ccccc4)c(C)nn32)C(OC(C)=O)C1OC(C)=O (centres undefined),0%,54%,61.5%,-1%,71% (active),35.8%,2%,76% (active),47.8%,1%,52%,41.1%,-1%,59%,16.1%,-3%,58%,36.2%
CSc1ccc(/C=N/NC(N)=S)cc1,-150%,-19%,91% (active),-53%,-4%,76% (active),-65%,12%,81.3% (active),-65%,-19%,43.7%,-63%,-3%,86.5% (active),-119%,1%,84.7% (active)
Nc1ccc2nc3c(nc2c1)C(=O)c1ccccc1-3,47%,93% (active),85.5% (active),10%,93% (active),86.5% (active),19%,88% (active),85% (active),32%,90% (active),83% (active),15%,94% (active),87.6% (active),21%,93% (active),89.5% (active)
Nc1ccc(Cc2ccc(Cl)cc2)cc1,-156%,93% (active),99.2% (active),-51%,96% (active),99% (active),-66%,95% (active),99.3% (active),-60%,94% (active),97.9% (active),-66%,95% (active),98.8% (active),-129%,95% (active),99.2% (active)
N#[N+]c1ccc2c(S(=O)(=O)Oc3ccc(C(=O)c4ccccc4)c(OS(=O)(=O)c4cccc5c([O-])c([N+]#N)ccc45)c3)cccc2c1[O-],-10%,46%,82.5% (active),-7%,33%,85.3% (active),1%,59%,77.2% (active),36%,45%,84% (active),-3%,31%,77.1% (active),-13%,4%,72.7% (active)
COc1cc(OC)c(SSCCCCS(=O)O)c(OC)c1,0%,14%,10.6%,1%,44%,21.5%,11%,55%,41.5%,-13%,25%,44.7%,7%,63%,-26.2%,1%,36%,40.8%
CCCCCCCCC(C)c1ccccc1O (centres undefined),-150%,96% (active),99.7% (active),-53%,98% (active),99.7% (active),-68%,96% (active),99.4% (active),-62%,97% (active),99.4% (active),-56%,96% (active),99.5% (active),-151%,97% (active),99.4% (active)
N#Cc1c(-c2ccc(Cl)cc2)c(-c2ccc(Cl)cc2)nn(CCOC(=O)CCC(=O)O)c1=O,8%,76% (active),89% (active),-3%,76% (active),88.8% (active),22%,66%,78.1% (active),-3%,86% (active),85.2% (active),16%,83% (active),84% (active),8%,81% (active),87% (active)
O=S(=O)(O)c1ccc(O)c2cc(Nc3ccccc3)ccc12,-3%,-26%,44%,-3%,-29%,20.9%,-4%,-31%,26.2%,2%,-37%,-28.6%,2%,-25%,11.6%,3%,-23%,25.5%

# From PubChem BioAssay (NCI)
